The full ranking holds about 68,000 sequences; the median of “fluorescence intensity (a.u.)” is about 9,100, and the highest 2% start at about 16,000. What follows is part of a selection rich in the highest values, with near analogues and random picks from the rest.

For the assay, the target named is OsWRKY34 (Oryza sativa, UniProt Q0JBA9 1-250). Kind of assay: protein-binding microarray (RPBM); PBS, 2% BSA, 51.3 ng/ul salmon testes DNA, 50 uM zinc acetate, 200 nM TF, 25 C, 1 h; high values mean tight binding. As to conditions: protein: recombinant; tags: N-terminal polyhistidine and DsRed monomer fusion (pET32a); label: CyDye5-dUTP incorporated in the synthesized complementary strand; 3' TTTTT single-stranded linker to array surface; dsDNA, one strand shown. In outline: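 A custom Agilent array was converted to double-stranded form by primer extension with Cy5-dUTP and blocked with 2% BSA. Protein at 200 nM in PBS with 2% BSA, salmon testes DNA and 50 µM zinc acetate was applied for 1 h at 25 °C, followed by washing. The proteins were polyhistidine–DsRed N-terminal fusions of transcription factors, expressed in E. coli BL21-CodonPlus and Ni–NTA-purified. The binding signal is per-feature fluorescence intensity (arbitrary units) from an Axon 4000B scanner.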
Sequence of OsWRKY34 (Q0JBA9 entry or part of it): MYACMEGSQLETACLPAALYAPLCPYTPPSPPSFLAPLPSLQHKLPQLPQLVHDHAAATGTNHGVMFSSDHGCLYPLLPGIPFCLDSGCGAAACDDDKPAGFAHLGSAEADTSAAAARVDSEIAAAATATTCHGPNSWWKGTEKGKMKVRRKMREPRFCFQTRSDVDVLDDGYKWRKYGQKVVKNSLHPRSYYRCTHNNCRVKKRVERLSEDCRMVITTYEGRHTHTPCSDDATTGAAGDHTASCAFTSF
For “TTGACATAAATTTTCAACCAACCCGTTGTTTTTGTTTTACCGGAGTCACCTAGTGCAG”, the binding signal is 9250 fluorescence intensity (a.u.).

Take “GGCCGGTAGGGGTAGAACGGTCATTTCGTGCGCGGGGAGGCGGAGTCACCTAGTGCAG”: the binding signal was 9810 fluorescence intensity (a.u.).

With “GGGCGCCGGTATGCTTCTTCCATTCCACCTATGTGTTTCTCGGAGTCACCTAGTGCAG”, the binding signal is 9490 fluorescence intensity (a.u.).

As for “ATCCATCCATCTATTCGCTTCCCTTTCCTTGCACCTCTGCCGGAGTCACCTAGTGCAG”, the binding signal is 9050 fluorescence intensity (a.u.).

As for “GGAGAGGAGCGGGCGGGTTGGTGTTGGGAAGGGAGGGATGCGGAGTCACCTAGTGCAG”, the binding signal was 18200 fluorescence intensity (a.u.).

As for “CGTCCAGTCCGCTCCCTCCCTCATTCATTCGGTTCGGTAACGGAGTCACCTAGTGCAG”, the binding signal was 8870 fluorescence intensity (a.u.).

Consider “ACTGTTCATTGTTGATGGCCTTTTCCAAAAACTAGAAAAGCGGAGTCACCTAGTGCAG”, for which the binding signal was 8460 fluorescence intensity (a.u.).

Regarding “CCCTCTTCTCCTTTGCTTGGTCTCGTTTCGTCGCTGTCGTCGGAGTCACCTAGTGCAG”, the binding signal is 8260 fluorescence intensity (a.u.).

As to “CTCTCTCTCTCCTCGCGTGACTCGCGCGTGCCCTCGCCGCCGGAGTCACCTAGTGCAG”, the binding signal was 8130 fluorescence intensity (a.u.).

As for “GGGTTTTTGGTTTTGGTTTTGATTTTGATTTTGATTTTGACGGAGTCACCTAGTGCAG”, the binding signal was 16400 fluorescence intensity (a.u.).

As for “GTACTATGTATTGTCCCATCGTTGTATAGGTTGGTTTTTTCGGAGTCACCTAGTGCAG”, the binding signal is 8240 fluorescence intensity (a.u.).

With “CAGAGCAGGGGAGGGGAGGGGAGGGGATCCTGGTGAGCCTCGGAGTCACCTAGTGCAG”, the binding signal is 17600 fluorescence intensity (a.u.).

Regarding “AAATTTGAAGTAGTTTGACTTTGACCAAAGTCAAAACATCCGGAGTCACCTAGTGCAG”, the binding signal is 17600 fluorescence intensity (a.u.).

For “AGGTTATTTTTTCCTTACCTTTTTTTTTTCTGATACTACTCGGAGTCACCTAGTGCAG”, the binding signal is 9920 fluorescence intensity (a.u.).

Regarding “ATGTATGACGCTGTTGACTTTGTAACCAATATTTGACCATCGGAGTCACCTAGTGCAG”, the binding signal was 13400 fluorescence intensity (a.u.).

With “CGCCATCACTGCCAAGCTCGCCGGCTACATCGCCCGCGCCCGGAGTCACCTAGTGCAG”, the binding signal was 8040 fluorescence intensity (a.u.).

On to “GTAAACTTATTCTTTGGGCGTTGTTATTATTTGGGGCAATCGGAGTCACCTAGTGCAG”, for which the binding signal is 11400 fluorescence intensity (a.u.).

Consider “TTTTTTTTTCATCGATGCTTATTTTTTCAGCCTTTACTTTCGGAGTCACCTAGTGCAG”, for which the binding signal was 8640 fluorescence intensity (a.u.).

Take “TTTTGCTACTCCTTCGTTCTCAGTATCCAAATTTAAATTTCGGAGTCACCTAGTGCAG”: the binding signal is 9900 fluorescence intensity (a.u.).

Turning to “CTCCGGGGAATATCTATGGGTCTTGTGGGTGTAGGGAGGACGGAGTCACCTAGTGCAG”, the binding signal is 8770 fluorescence intensity (a.u.).

On to “GTAAGTGTGTGTTCAGTGATGGCTATCGGTGGGTGGGTGGCGGAGTCACCTAGTGCAG”, for which the binding signal was 16600 fluorescence intensity (a.u.).

Turning to “ATCTGGGTTCTTTTTTTTTCTTTTTTTGCCGGGTTTTTTTCGGAGTCACCTAGTGCAG”, the binding signal was 14800 fluorescence intensity (a.u.).

For the sequence “CCTCCTTTCCTAAATATTTGACGCCGTTGACTTTTTTAAACGGAGTCACCTAGTGCAG”, the binding signal was 13500 fluorescence intensity (a.u.).

As for “TGTAAGCTTATGTGTCATCTTTCTTTGTTTGTGAAGAACCCGGAGTCACCTAGTGCAG”, the binding signal was 8190 fluorescence intensity (a.u.).

For the sequence “GTATTCCTACTTGAACTCTTCTTTTACTTTATTTTTCTAACGGAGTCACCTAGTGCAG”, the binding signal was 10600 fluorescence intensity (a.u.).

In the case of “AGGTGAGAGGAGGAGAGAGACGGGTTTAGGGCTTTAGGAGCGGAGTCACCTAGTGCAG”, the binding signal is 8040 fluorescence intensity (a.u.).

Take “ACCAGTTAATGTACATTTGCAATTATATTTTGTTATTTTTCGGAGTCACCTAGTGCAG”: the binding signal was 8230 fluorescence intensity (a.u.).

For “GATGAGTCCTCACCTGAGTTTCTTCCGTCCATGGCGGCCGCGGAGTCACCTAGTGCAG”, the binding signal was 10500 fluorescence intensity (a.u.).

Take “CTGGTTACTTTCTCATTTCTTCCTCGCTCGCGCGCTCTCTCGGAGTCACCTAGTGCAG”: the binding signal was 10800 fluorescence intensity (a.u.).

On to “CTTCCCTAAATGTTTGACGCCGTTGACTTTTCTAAACATGCGGAGTCACCTAGTGCAG”, for which the binding signal is 18600 fluorescence intensity (a.u.).

As to “TGTTGTTTTTTATGTGTGAACCTCTTTGATCTCAATGCAACGGAGTCACCTAGTGCAG”, the binding signal was 8510 fluorescence intensity (a.u.).

Regarding “TTGGTGGCCTTTTCTCCCTTTTTTGCATGTGCTTTGCTCTCGGAGTCACCTAGTGCAG”, the binding signal is 14100 fluorescence intensity (a.u.).

With “CGATCGGGCCGCGGCGCGAGGGAGGGGATCGGTGCGCGCGCGGAGTCACCTAGTGCAG”, the binding signal was 8060 fluorescence intensity (a.u.).

Consider “GCTTGGTCCATACCTTGTTTTCCTATCATCCACTGTCAATCGGAGTCACCTAGTGCAG”, for which the binding signal was 9390 fluorescence intensity (a.u.).

On to “TTTTTACAACCCTGCGATTCAGATAGACCTTACCATTTTTCGGAGTCACCTAGTGCAG”, for which the binding signal is 8940 fluorescence intensity (a.u.).

In the case of “GGATCGCGTGGTTTGTGTCGTGTCTTTGCATACGGCGACACGGAGTCACCTAGTGCAG”, the binding signal was 8300 fluorescence intensity (a.u.).

For “CATATGTTTGACCATTCGTCTTATTCAAAAATTTTATTCACGGAGTCACCTAGTGCAG”, the binding signal was 9660 fluorescence intensity (a.u.).

Turning to “CGACTACTCGGCCGGCCACCTGCGCCGTCTCTACCCCGAGCGGAGTCACCTAGTGCAG”, the binding signal was 9320 fluorescence intensity (a.u.).

Take “GCGGTGGAGGGCCGGCGGAGAGGGGAGCAGCGGTGGAGGGCGGAGTCACCTAGTGCAG”: the binding signal was 11000 fluorescence intensity (a.u.).

As to “TATGTGTTTTTTGCCGATTAAATTATTACGGGATATATAACGGAGTCACCTAGTGCAG”, the binding signal is 9680 fluorescence intensity (a.u.).

For the sequence “CTAACCCGCGCCCCAACCCTAGCCGCCTCCGCCCCGCCTCCGGAGTCACCTAGTGCAG”, the binding signal was 8920 fluorescence intensity (a.u.).

For the sequence “TTTTAATGTATGACGCTGTTGACTTTTTATCCAACGTTTGCGGAGTCACCTAGTGCAG”, the binding signal is 16400 fluorescence intensity (a.u.).

Turning to “GAGGAGAGGCGGGGTGAGACGGGACGGGAGGGTGGCGATGCGGAGTCACCTAGTGCAG”, the binding signal is 9530 fluorescence intensity (a.u.).

Consider “CTCTATACCATACGCCATCTCCATCATCTCTCGATCCATCCGGAGTCACCTAGTGCAG”, for which the binding signal is 11300 fluorescence intensity (a.u.).

“TGATGCCGTTGACTTTTTCTCATATGTTTGACCATTCGTCCGGAGTCACCTAGTGCAG”: the binding signal is 44800 fluorescence intensity (a.u.).

Take “CTTCTACTGCGTCGACTTGGAATTTTGCCGAATCTTTTTTCGGAGTCACCTAGTGCAG”: the binding signal was 10400 fluorescence intensity (a.u.).

Regarding “CGTTTTTTTTTTCATTCCATGTTTGCATTAGCTTCATTTCCGGAGTCACCTAGTGCAG”, the binding signal is 13400 fluorescence intensity (a.u.).

Turning to “GGGGTTTGCTATTCTGGCTCTCTATTAAGCTCATAAAAAACGGAGTCACCTAGTGCAG”, the binding signal was 23500 fluorescence intensity (a.u.).

On to “CCGTTTCGAAATGTTTACACCGTTGACTTTTTAGCACATGCGGAGTCACCTAGTGCAG”, for which the binding signal was 30100 fluorescence intensity (a.u.).

For “ATTTATTAGTTTGATCCCTCTTTTATCACCATGTATTGCCCGGAGTCACCTAGTGCAG”, the binding signal was 8570 fluorescence intensity (a.u.).

As to “TACCATTTCTTTCTTGCTTTTTTAATGCCTAAATCATCTTCGGAGTCACCTAGTGCAG”, the binding signal was 8050 fluorescence intensity (a.u.).

As to “CGACTCCGACCTCTGCTCTCTTCCTTTTACACCCCATATCCGGAGTCACCTAGTGCAG”, the binding signal was 11100 fluorescence intensity (a.u.).

Regarding “AGTTCACTTTAGGTCCCTCTATTTGTCGTCCAGTCTGATTCGGAGTCACCTAGTGCAG”, the binding signal is 8180 fluorescence intensity (a.u.).

Regarding “AATATTTCCCTTTCCAATGTTCAGTCAGCCCATCAGACCGCGGAGTCACCTAGTGCAG”, the binding signal is 8110 fluorescence intensity (a.u.).

Turning to “CCTCACCCTATGCTCCTGTGTTTTGTAGTCTTTCGTAACACGGAGTCACCTAGTGCAG”, the binding signal is 8220 fluorescence intensity (a.u.).

As to “CGTATGCTCCTTAGGTGATACTATGTCCCTATTTGCTTCACGGAGTCACCTAGTGCAG”, the binding signal was 8180 fluorescence intensity (a.u.).

“TTTTCGTCTATTTTATTACTGTTGCTTGCCTACAATTCTCCGGAGTCACCTAGTGCAG”: the binding signal is 13500 fluorescence intensity (a.u.).

For the sequence “GACGTGGCTATGGGTGGGCGTTGCGAGCCGGCATTTTATACGGAGTCACCTAGTGCAG”, the binding signal was 16400 fluorescence intensity (a.u.).

Turning to “AAACGTATGGCTGCTCTCTCTCTGCTGATGATCTCTCTCTCGGAGTCACCTAGTGCAG”, the binding signal was 8180 fluorescence intensity (a.u.).

On to “CTAATACGTGGGTCTCACTATTGTCTTCTTGTTTGACTGACGGAGTCACCTAGTGCAG”, for which the binding signal is 10700 fluorescence intensity (a.u.).

Consider “CGGCTCGCTCAACCATACCACCTTTTCAAATTCATTTTTCCGGAGTCACCTAGTGCAG”, for which the binding signal was 11600 fluorescence intensity (a.u.).

These data come from article PMC7819943, “Rice protein-binding microarrays: a tool to detect cis-acting elements near promoter regions in rice”.
